Assay results taken from PubChem BioAssay (NCATS).
Records with an inconclusive call do not appear. The source made the active and inactive calls. Unless noted, the call rests on the fitted dose curve; in most records, active means well fitted curve in the direction sought with a large enough effect; inconclusive means small, poorly fitted or top-dose-only effect, or another doubt; inactive means no such curve, though single readings can be large; an effect the other way counts as inactive or inconclusive.

Assays:
[1] = target: Aldehyde dehydrogenase, mitochondrial (Homo sapiens) (UniProt P05091); experiment: qHTS for Inhibitors of the Aldehyde Dehydrogenase Family (ALDH2) Validation screens (AID 2061302; active means well fitted inhibition curve with a large enough effect; title and protocol of this record describe different tests; further: potency means the concentration at half of the fitted maximal effect;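 on activity change, negative = inhibition: plate controls were DMSO vehicle for no effect and maximal DPI positive control response for full effect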)
[2] = target: Aldehyde dehydrogenase, mitochondrial (Homo sapiens) (UniProt P05091); experiment: qHTS for Inhibitors of the Aldehyde Dehydrogenase Family (ALDH2) Primary screen (AID 2061308);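 further: plate controls were vehicle for no effect and reference inhibitor for full effect; nearly all actives have a fitted effect of over 55% in size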
[3] = target: Retinaldehyde dehydrogenase 3 (Homo sapiens) (UniProt P47895); experiment: qHTS for Inhibitors of the Aldehyde Dehydrogenase Family (ALDH1A3) Validation screen (AID 2061312); further: on the % scale 0 is the no-effect control and ±100 the full control effect; nearly all actives have a fitted effect of over 45% in size
[4] = target: Retinaldehyde dehydrogenase 3 (Homo sapiens) (UniProt P47895); experiment: qHTS for Inhibitors of the Aldehyde Dehydrogenase Family (ALDH1A3) Primary screen (AID 2061315);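 further: plate controls were DMSO vehicle for no effect and reference inhibitor for full effect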
[5] = BET inhibitor-based combinations targeting novel dependencies in MECOM-rearranged (r) AML: SET-2 cell line (AID 2202231); details: SET-2 AML cells viability, CellTiter-Glo luminescence, 48 h; viability: stronger effect = lower value, concentration not given here; further: nearly all actives have a fitted effect of over 35% in size; further: potency means the concentration at half of the fitted maximal effect;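 on viability: plate controls were DMSO treated cells for no effect and wells without cells for full effect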
Procedure, shortened: (§1)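 Readout: CellTiter-Glo luminescence. Exposure: 48 h, 11 concentrations, 500 cells/well. Metric: AUC and within-line Z-AUC after DMSO/empty-well normalization.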

[6] = BET inhibitor-based combinations targeting novel dependencies in MECOM-rearranged (r) AML: OCI-AML3 cell line (AID 2202232); details: Potency: OCI-AML3 viability; further: nearly all actives have a fitted effect of over 35% in size; further: potency means the concentration at half of the fitted maximal effect;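 on viability (% of control): series mostly up to about 46 µM; plate controls were DMSO vehicle wells for no effect and wells without cells for full effect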
Procedure, shortened: as §1

[7] = BET inhibitor-based combinations targeting novel dependencies in MECOM-rearranged (r) AML: AML-194 cell line (AID 2202237; further: nearly all actives have a fitted effect of over 40% in size; further: potency means the concentration at half of the fitted maximal effect;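 on viability (% of control): plate controls were vehicle wells for no effect and wells without cells for full effect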)
Procedure, shortened: as §1

[8] = BET inhibitor-based combinations targeting novel dependencies in MECOM-rearranged (r) AML: UCSD-AML1 cell line (AID 2202235); further: nearly all actives have a fitted effect of over 40% in size; further: potency means the concentration at half of the fitted maximal effect;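 on viability (% of control): series mostly up to about 46 µM; plate controls were DMSO vehicle wells for no effect and blank wells for full effect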
Procedure, shortened: (§2)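 Seeding density was 500 cells/well, and drug exposure lasted 48 hr under standard culture conditions. Read-out used CellTiter-Glo reagent with a 15 min room-temperature incubation before luminescence measurement; AUC and Z-AUC summarize the normalized responses.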

[9] = target: Aldehyde dehydrogenase, mitochondrial (Homo sapiens) (UniProt P05091); experiment: qHTS for Inhibitors of the Aldehyde Dehydrogenase Family (ALDH2) Confirmatory screens (AID 2061303; active means well fitted inhibition curve with a large enough effect; title and protocol of this record describe different tests; further: potency means the concentration at half of the fitted maximal effect; nearly all actives have a fitted effect of over 45% in size)
[10] = qHTS for Inhibitors of the Aldehyde Dehydrogenase Family (ALDH1A2, ALDH1A3, ALDH2, ALDH3A1) (AID 2061307); further: test system not described further here; potency means the concentration at half of the fitted maximal effect; nearly all actives have a fitted effect of over 50% in size
[11] = target: Retinal dehydrogenase 2 (Homo sapiens) (UniProt O94788); experiment: qHTS for Inhibitors of the Aldehyde Dehydrogenase Family (ALDH1A2) Confirmation screens (AID 2061314); further: potency means the concentration at half of the fitted maximal effect; nearly all actives have a fitted effect of over 65% in size
[12] = target: Aldehyde dehydrogenase 1A1 (Homo sapiens) (UniProt P00352); experiment: qHTS for Inhibitors of the Aldehyde Dehydrogenase Family (ALDH1A1) Confirmatory screens (AID 2061316); further: potency means the concentration at half of the fitted maximal effect; nearly all actives have a fitted effect of over 65% in size
[13] = BET inhibitor-based combinations targeting novel dependencies in MECOM-rearranged (r) AML: MV-4-11 cell line (AID 2202233); further: nearly all actives have a fitted effect of over 45% in size; further: potency means the concentration at half of the fitted maximal effect;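 on viability, % of control: plate controls were DMSO for no effect and blank wells for full effect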
Procedure, shortened: as §2

[14] = BET inhibitor-based combinations targeting novel dependencies in MECOM-rearranged (r) AML: HNT-34 cell line (AID 2202234); further: potency means the concentration at half of the fitted maximal effect; nearly all actives have a fitted effect of over 35% in size
Procedure, shortened: as §2

[15] = BET inhibitor-based combinations targeting novel dependencies in MECOM-rearranged (r) AML: AML-191 cell line (AID 2202236;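 further: plate controls were vehicle wells for no effect and wells without cells for full effect; nearly all actives have a fitted effect of over 35% in size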)
Procedure, shortened: as §1

CC(=O)O[C@]1(C(C)=O)CC[C@H]2[C@@H]3C=C(Cl)C4=CC(=O)[C@@H]5C[C@@H]5[C@]4(C)[C@H]3CC[C@@]21C
inactive: Potency [1] | Potency [2] | Potency [3] | Potency [4] | viability [5] 80.8% | Potency [6] | Potency [7]

CC(C)NC[C@H](O)COc1cccc2ccccc12
inactive: Potency [1] | Potency [3]

CCCCCC(O)CCCC(=O)O (stereo unspecified)
inactive: Potency [1] | Potency [3]

CC(C)OC(=O)C(C)(C)Oc1ccc(C(=O)c2ccc(Cl)cc2)cc1
inactive: Potency [1] | Potency [3]

Cc1ccc(-c2cc(C(F)(F)F)nn2-c2ccc(S(N)(=O)=O)cc2)cc1
inactive: Potency [1] | Potency [2] | Potency [3] | Potency [4] | Potency [8] | Potency [7]

CSc1nc(N)c2ncn([C@@H]3O[C@H](COP(=O)(O)OP(=O)(O)OP(=O)(O)O)[C@@H](O)[C@H]3O)c2n1
inactive: Potency [1] | Potency [3]

CN=C(NC#N)NCCSCc1nc[nH]c1C
inactive: Potency [1] | Potency [3]

COc1cc2c(cc1O)CC[C@@H]1[C@@H]2CC[C@]2(C)[C@@H](O)CC[C@@H]12
inactive: Potency [1] | Potency [3]

O=C1NC(O)=NC1(c1ccccc1)c1ccccc1
inactive: Potency [1] | Potency [3]

CN1Cc2c(N)cccc2C(c2ccccc2)C1 (stereo unspecified)
inactive: Potency [1] | Potency [3]

COc1cc(OC)c(/C=C2/C(=O)Nc3ccccc32)c(OC)c1
inactive: Potency [1] | Potency [3]

CCOC(=O)C1=C(C)NC(C)=C(C(=O)OCC)C1c1c(F)c(F)c(F)c(F)c1F
inactive: Potency [1] | Potency [3]

CC(C)(C)OC(=O)N1CCN(c2ccc(NCc3ccc(-c4ccc(C#N)cc4)o3)nc2)CC1
inactive: Potency [4]
active: Potency [1] 0.708 µM | Potency [9] 0.447 µM | Potency [10] 15.8 µM | Potency [11] 25.1 µM | Potency [12] 7.12 µM

CC(C)c1c(C(=O)Nc2ccccc2)c(-c2ccccc2)c(-c2ccc(F)cc2)n1CC[C@@H](O)C[C@@H](O)CC(=O)O
active: Potency [5] 7.23 µM | Potency [6] 3.23 µM | Potency [13] 5.74 µM | Potency [8] 7.23 µM | Potency [7] 12.9 µM
inactive: Potency [1] | Potency [2] | Potency [3] | Potency [4]

CCN(CC)CCCC(C)Nc1ccnc2cc(Cl)ccc12 (stereo unspecified)
active: Potency [14] 5.39 µM
inactive: Potency [1] | activity change, negative = inhibition [2] 0.897% [at 11.2 µM] | Potency [3] | activity change, negative = inhibition [4] 6.44% [at 11.2 µM] | viability [5] 102% | viability (% of control) [6] 92.2% [at 8.46 µM] | viability, % of control [13] 101% [at 8.46 µM] | viability (% of control) [15] 95.1% [at 8.46 µM] | viability (% of control) [7] 111% [at 8.46 µM]

CC(=O)[C@@]1(O)CC[C@H]2[C@@H]3CCC4=CC(=O)CC[C@]4(C)[C@H]3CC[C@@]21C
inactive: Potency [1] | Potency [3]

CC(N)=O
inactive: Potency [1] | Potency [3]

Clc1ccc2c(c1)C(N1CCNCC1)=Nc1ccccc1O2
inactive: Potency [1] | Potency [2] | Potency [3] | Potency [4]
